Results taken from PubChem BioAssay (NCI).
About 83,000 compounds went through this panel and 20% of them were active in at least one assay; those are over-represented in the sample as a whole.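 The test compound was applied at a single concentration to cells in 96-well plates for 48 hours, and percent growth was recorded.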 Unmarked numbers belong to inactive results. The source made the active and inactive calls. How the source made its calls: active means growth percent below 10; inactive means the rest.

Tests used:
Assay in all cases: NCI-60 one-dose screen, 48 h (100 = growth as untreated, 0 = no growth, -100 = all killed)
Details in all cases: 10 µM unless noted
NCI-H23 lung = system: NCI-H23 lung
NCI-H226 lung = system: NCI-H226 lung
NCI-H322M lung = system: NCI-H322M lung
HOP-62 NSCLC = system: HOP-62 NSCLC
NCI-H460 lung = system: NCI-H460 lung
NCI-H522 lung = system: NCI-H522 lung
A549/ATCC NSCLC = system: A549/ATCC NSCLC
786-0 renal = system: 786-0 renal
COLO 205 colon = system: COLO 205 colon
HOP-92 NSCLC = system: HOP-92 NSCLC

SMILES	growth (NCI-H23 lung)	growth (NCI-H226 lung)	growth (NCI-H322M lung)	growth (HOP-62 NSCLC)	growth (NCI-H460 lung)	growth (NCI-H522 lung)	growth (A549/ATCC NSCLC)	growth (786-0 renal)	growth (COLO 205 colon)	growth (HOP-92 NSCLC) [%]
CCOC(=O)CC(c1ccccc1)C(C#N)c1ccccc1 (centres undefined)	102%	95.4%	108%	96.2%	105%	95.9%	99.3%	98.7%	100%	–
CC1=CC[C@@H]2C(C)(C)C(=O)CC[C@@]2(C)[C@@H]1COc1ccc2ccc(=O)oc2c1	83%	43.8%	89.3%	97.5%	89.2%	53.6%	62.2%	89.9%	–	–
COc1ccc(OC)c([N+](=O)[O-])c1C(=O)CNC(C)=O	105%	101%	105%	105%	107%	95.7%	100%	103%	114%	–
CC1(C)S[C@@H]2[C@H](NC(=O)[C@H](C(=O)O)c3cccs3)C(=O)N2[C@H]1C(=O)O	102%	105%	108%	105%	113%	75.8%	102%	97.1%	111%	–
CCN=Cc1c(O)c(O)c(C(C)C)c2cc(C)c(-c3c(C)cc4c(C(C)C)c(O)c(O)c(C=NCC)c4c3O)c(O)c12	24.9%	80.4%	48.3%	51.3%	26%	43.3%	27.2%	72.5%	7.89% (active)	–
CCN(CC)CCCOc1ccc2c(c1)O/C(=C\c1cccc(OC)c1)C2=O	83.9%	87.8%	89.8%	104%	87.2%	98.8%	93.5%	93.8%	–	–
COc1ccc(-c2cc(-c3ccc(OC)c(OC)c3)nc(SCCCCCC(=O)NO)n2)cc1	68.7%	95.2%	70.6%	60.3%	62.3%	6.61% (active)	85.7%	94.1%	36.8%	–
CCc1ccc(NC(=O)N[C@@H](Cc2cc(F)cc(F)c2)C(=O)N[C@@H]2C(=O)N3C[C@H](O)C[C@H]3C(=O)N3CCOC[C@H]3C(=O)N[C@@H](C)C(=O)N3C[C@H](C)C[C@H]3C(=O)O[C@H]2C)cc1	34.5%	–	84.3%	72.9%	46.5%	27%	79.3%	89.1%	–	10.3
C[n+]1c(-c2ccccc2)c2cc(N)ccc2c2ccccc21	27.5%	26.3%	70.8%	63.8%	28.4%	-5.84% (active)	44.4%	55.3%	16.7%	–
Cc1ccc(N)c(O)c1	86.2%	97.5%	91%	91.7%	100%	73.8%	85.4%	90.8%	–	–
c1cc2ccc3cc2cc1CNCCN1CCNCc2ccc4ccc(cc4c2)CNCCN(CCNC3)CCNCc2ccc3ccc(cc3c2)CNCC1	-7% (active)	6.46% (active)	56.3%	60.3%	16.1%	0.768% (active)	2.2% (active)	89.7%	-32.7% (active)	–
COC(=O)[C@]12CCC(C)(C)C[C@H]1C1=CC[C@@H]3[C@@]4(C)C/C(=C/c5cccnc5)C(=O)C(C)(C)[C@@H]4CC[C@@]3(C)[C@]1(C)CC2	-40.6% [100 µM] (active)	-51.7% [100 µM] (active)	-13.4% [100 µM] (active)	-19.3% [100 µM] (active)	-39.3% [100 µM] (active)	-72.9% [100 µM] (active)	0.0781% [100 µM] (active)	-29.1% [100 µM] (active)	-46.2% [100 µM] (active)	–
